Assay outcomes from PubChem BioAssay.
aSyn UTR act: Activators via SNCA 5'UTR binding, MLPCN; alpha-synuclein 5'UTR reporter, activators screen; activity score, % (tested at 7.5 µM), hits read low; 7.1% of 300,000 active; AID 1814; in the data active = activity score below about -60%
* = called active by the depositor. Only a sample is shown.

CCCOC1CCCN(C(=O)CCc2nnc(Cc3cccc(C)c3)o2)C1 (stereo unspecified) was read as aSyn UTR act -164*.
Screening COc1ccc(CC(=O)c2ccc(OC3OC(CO)C(O)C(O)C3O)cc2O)cc1 (stereo unspecified) returned aSyn UTR act -69*.
For COc1ccc(-n2cc(-c3ccccc3)[nH]c2=S)c(OC)c1 the results were aSyn UTR act -75*.
For CCCOc1ccc2nc(NC(=O)OC)[nH]c2c1 the results were aSyn UTR act 84.
Screening O=C(Nc1ccc(C(=O)Oc2ccccc2)c(O)c1)c1ccco1 returned aSyn UTR act -119*.
COC(=O)c1ccc(NC(=O)Cn2nnc3ccccc32)cc1 was read as aSyn UTR act -174*.
Screening O=C1C(N2CCOCC2)=C(n2nnc3ccccc32)C(=O)c2ccccc21 returned aSyn UTR act 44.
`CCC(=O)Nc1cccc(C(=O)/C=C/c2cc(Br)ccc2OC)c1` gave aSyn UTR act -125*.
`Cc1sc(NC(=O)/C=C/c2ccco2)c(C(=O)O)c1C` gave aSyn UTR act -118*.
CCCC(=O)Nc1ccc2oc(-c3cncc(Br)c3)nc2c1 was read as aSyn UTR act -94*.
Screening CCn1c(CNc2ccc(OC)cc2)nnc1SCC(=O)N1CCCc2ccccc21 returned aSyn UTR act -70*.
`Cn1c(C(=O)NCCC2=CCCCC2)cc2c(=O)n3ccccc3nc21` gave aSyn UTR act -70*.
For COc1ccc(NC(=O)c2cccnn2)cc1 the results were aSyn UTR act -97*.
Screening CCN(CC)C(=O)CSc1nnc(-c2ccccc2)o1 returned aSyn UTR act -137*.
Cc1cc(=O)[nH]c(SCCOc2ccc3c(c2)CCC3)n1 was read as aSyn UTR act -107*.
O=C(/C=C/c1ccco1)Nc1ccccc1N1CCCC1 was read as aSyn UTR act -80*.
Screening N#Cc1c(/N=C/c2cc3ccccc3s2)sc2c1CCC2 returned aSyn UTR act -150*.
For O=C(Nc1ccccn1)c1sc2cc([N+](=O)[O-])ccc2c1Cl the results were aSyn UTR act -161*.
C/C(=N\NC(=O)c1nnn(-c2nonc2N)c1CN(C)c1ccccc1)c1ccccn1 was read as aSyn UTR act 88.
`C/C(=N\NC(=S)Nc1ccc(F)cc1)c1ccc2c(c1)OCCO2` gave aSyn UTR act -80*.
`O=C(N/N=C/c1ccc(OCc2ccccc2)cc1)c1ccco1` gave aSyn UTR act -103*.
For CCCCc1nc2cc(C(=O)NC(C)c3cnn(C)c3)ccc2o1 (stereo unspecified) the results were aSyn UTR act -77*.
For O=C(CN1CCN(Cc2ccccc2)CC1)N/N=C\C=C/c1ccco1 the results were aSyn UTR act -71*.
For COc1ccc(C(=O)/C=C/c2ccc(F)cc2)c(OC(=O)c2ccc([N+](=O)[O-])cc2)c1 the results were aSyn UTR act -122*.
COc1cc(/C=C/C(=O)NC(C)(C)C)ccc1OCc1ccccc1 was read as aSyn UTR act 59.
`Cc1ccccc1CSc1nnc(-c2ccccn2)n1C` gave aSyn UTR act -104*.
Screening CC(C)NC(=O)c1cc(-c2cccs2)on1 returned aSyn UTR act -127*.
Cn1cc(Cl)c(C(=O)Nc2nc3ccc([N+](=O)[O-])cc3s2)n1 was read as aSyn UTR act -68*.
`Cc1ccc(F)cc1NC(=O)c1sc2ncn(CC(=O)N3CCN(c4ccccn4)CC3)c(=O)c2c1C` gave aSyn UTR act -89*.
CC1=NN(c2ccccc2)C(=O)/C1=C/c1c(O)n(-c2ccc(F)cc2)[nH]c1=O was read as aSyn UTR act -134*.
Screening CC(C)(C)OC(=O)N/N=C\c1ccc(OC(=O)c2ccco2)cc1 returned aSyn UTR act -84*.
`Cc1cccc(-c2nc(C#N)c(NCC3CCCO3)o2)c1` (stereo unspecified) gave aSyn UTR act -112*.
COC(=O)c1cc(NC(=O)/C=C/c2ccccc2)ccc1O was read as aSyn UTR act -141*.
For COc1ccc(NC(=S)Nc2ccc3nccnc3c2)cc1 the results were aSyn UTR act -227*.
CCc1ccc(CNc2ccc3c(c2)ncn3C(C)(C)C)cc1 was read as aSyn UTR act -156*.
For CC(=O)c1ccc(NC(=O)N2CCc3ccccc3C2)cc1 the results were aSyn UTR act -87*.
Screening CS(=O)(=O)N1N=C(c2ccc(Br)cc2)CC1c1cccs1 (stereo unspecified) returned aSyn UTR act -117*.
`O=C1NC(=S)N/C1=C\C=C\c1ccccc1` gave aSyn UTR act -104*.
N#CCCN1CCN(C(=S)c2ccc(-c3ccc(Cl)cc3)o2)CC1 was read as aSyn UTR act -88*.
For O=C(Nc1ccc(N2CCOCC2)cc1)c1cc2ccccc2o1 the results were aSyn UTR act -110*.
For Clc1ccc(SCc2cn3cccnc3n2)cc1 the results were aSyn UTR act -64*.
Screening O=C(N/N=C/c1ccc(OCc2ccccc2)cc1)c1ccncc1 returned aSyn UTR act -164*.
`Cc1cccc(-c2nsc(SCC(=O)N3CCCC3)n2)c1` gave aSyn UTR act -140*.
For S=C(c1ccc(-c2cccc(Cl)c2)o1)N1CCOCC1 the results were aSyn UTR act -144*.
`Fc1ccc(NC(=S)Nc2nccs2)cc1` gave aSyn UTR act -128*.
`O=C(CSc1nnc(-c2ccccn2)o1)Nc1ccc(F)cc1` gave aSyn UTR act -94*.
Screening O=C(Nc1ccncc1)c1ccc2ccccc2c1 returned aSyn UTR act -135*.
`COc1ccc(-c2csc(Nc3cccc(C)n3)n2)cc1` gave aSyn UTR act -232*.
`CNC(=O)c1sc(-c2ccc(Cl)cc2)nc1C` gave aSyn UTR act -187*.
Screening Cc1cc(C(=O)CN2CCC(C)CC2)c(C)n1-c1ccc(F)cc1 returned aSyn UTR act -97*.
O=C(Nc1ccc(Nc2ccccc2)cc1)c1ccc(F)cc1 was read as aSyn UTR act -75*.
Screening COc1ncnc2c1cnn2-c1ccccc1 returned aSyn UTR act -67*.
Screening CS(=O)(=O)c1ccc(C(=O)Nc2ccc(-c3nc4ccccc4[nH]3)cc2)cc1 returned aSyn UTR act -67*.
Cn1c(=O)c(C(=O)Nc2ncccc2O)c(O)c2ccccc21 was read as aSyn UTR act -147*.
Screening O=C(COc1ccc(Cl)cc1)Nc1ccc(Cl)cn1 returned aSyn UTR act -125*.
CCOc1ncccc1C(=O)OCc1ccc(C(=O)OC)cc1 was read as aSyn UTR act -126*.
For Cc1nnc(Nc2ccc3c(c2)OCO3)c2ccccc12 the results were aSyn UTR act -80*.
O=C(CSc1ccccc1)Nc1ccc(N2CCOCC2)c(F)c1 was read as aSyn UTR act -99*.
For O=[N+]([O-])c1cccn2cc(-c3ccc(Br)cc3)nc12 the results were aSyn UTR act -315*.
Screening COc1cc(/C=N/NS(=O)(=O)c2ccc(C)cc2)ccc1OCc1ccc(C(=O)O)cc1 returned aSyn UTR act 84.
Screening O=C(Nc1ccc2c(c1)OCCO2)C(=O)NC1CC1 returned aSyn UTR act -74*.
c1ccc(Nc2nc3ccccc3[nH]2)nc1 was read as aSyn UTR act -169*.
`Cc1ccc(C(=O)NCCc2ccncc2)cc1` gave aSyn UTR act -114*.
COCCCNC(=S)N/N=C/c1ccc(N(C)C)cc1 was read as aSyn UTR act -112*.
Screening COc1ccc(-c2csc(NCc3ccco3)n2)cc1C returned aSyn UTR act -195*.
